From PubChem BioAssay
GLP1R ag – qHTS of GLP-1 Receptor Agonists; hit rate 0.007% among 380,000; Potency, µM (highest dose often 45.6 µM), most hits filed as activators; HEK293 GLP-1R CRE-luciferase, luminescence, 4-6 h; cells express a hypersensitive GLP-1R form; Glucagon-like peptide 1 receptor (Homo sapiens), P43220; AID 624172, 2012
GLP1R cytotox – qHTS of GLP-1 Receptor Inverse Agonists: Cytotox Screen | Potency, µM (highest dose often 38.3 µM), most hits filed as inhibitors | AID 624418, 2012 | HEK293 cAMP-luciferase reporter cells, luminescence, 24 h | hit rate 0.13% among 410,000;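 also: loss of luciferase light is scored as toxicity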
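Luminescence readout: signal drop marks cytotoxicity. Plated cells grew 12 h at 37 °C, 5% CO2, received 23 nL compound for 24 h, then got luciferase reagent, read after 12 min at RT.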
TRHR ag – qHTS for Small Molecule Agonists and Allosteric Enhancers of Human TRH Receptor: Primary Screen for Agonists; Thyrotropin-releasing hormone receptor (Homo sapiens), P34981; TRHR cells, calcium flux fluo-8, FDSS agonist mode; AID 493084, 2011; hit rate 0.18% among 360,000; activation, % at 2 µM; in the data active = activation above about 30%
Target sequence (P34981 whole entry, looked up): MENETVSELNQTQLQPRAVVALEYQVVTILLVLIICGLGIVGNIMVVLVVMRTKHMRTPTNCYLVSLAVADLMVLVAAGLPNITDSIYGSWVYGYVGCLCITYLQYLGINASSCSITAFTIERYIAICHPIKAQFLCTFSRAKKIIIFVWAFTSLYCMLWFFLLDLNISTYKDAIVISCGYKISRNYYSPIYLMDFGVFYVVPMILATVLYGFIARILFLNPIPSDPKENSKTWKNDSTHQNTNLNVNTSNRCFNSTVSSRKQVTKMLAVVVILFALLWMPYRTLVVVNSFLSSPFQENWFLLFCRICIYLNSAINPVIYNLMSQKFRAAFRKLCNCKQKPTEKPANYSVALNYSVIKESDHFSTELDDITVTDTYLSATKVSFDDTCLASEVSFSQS
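Agonist-mode FDSS calcium read (Ex 480/Em 530, 1 s cycles) in 1536-well TRHR cells with fluo-8 dye, after 10-cycle baseline and 23 nL compound addition; TRH at EC20 (10 nM final) added afterwards for the enhancer phase.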
GLP-1R inv ag – qHTS of GLP-1 Receptor Inverse Agonists (Inhibition Mode). AID 624417, 2012. Potency, µM (highest dose often 38.3 µM), usual class: inhibitors. hit rate 1.6% among 410,000. HEK293 GLP-1R CRE-luciferase, luminescence, 24 h; GLP-1R form is constitutively active; also: nearly all actives have a fitted effect of over 55% in size
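qHTS in 1536-well format: reporter HEK293 cells expressing constitutive GLP-1R activity in DMEM + 10% Nu serum, 24 hr with compounds at 37 deg C, luminescence read after 12 min with detection reagent.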
PTHR1 ag – qHTS for PTHR1 Agonists: Primary Screen | Parathyroid hormone/parathyroid hormone-related peptide receptor (Homo sapiens), Q03431 | HEK293 GP2 PTHR1 cells, GloSensor cAMP luminescence, 1 h | Potency, µM (highest dose often 115 µM), actives largely listed as activators | hit rate 0.075% among 410,000 | AID 743266, 2014; also: nearly all actives have a fitted effect of over 55% in size
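HEK-293-derived GP2 cells expressing PTHR1 and a GloSensor cAMP reporter, 3,000/well, plated overnight, given luciferin plus IBMX (each 0.5 mM as added) for 1 h at 37 °C, then compound for 1 h at 37 °C. Luminescence was read after 15 min at room temperature.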
TRHR PAM – qHTS for Small Molecule Agonists and Allosteric Enhancers of Human TRH Receptor: Primary Screen for Enhancers; Thyrotropin-releasing hormone receptor (Homo sapiens), P34981; TRHR cells, fluo-8 calcium fluorescence, EC20 TRH enhancement; enhancement, % at 2 µM; hit rate 0.66% among 360,000; AID 493056, 2011; in the data active = enhancement above about 30%
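TRHR-expressing cells loaded with fluo-8 calcium dye were read kinetically (ex 480/em 530) during compound addition, then stimulated with an EC20 of TRH (10 nM final). Enhancement of the Gq-mediated intracellular calcium response was scored.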
Of the large screens only hits and unclear results are named; the others gave an inactive call. Rows were chosen to be rich in hits. Some 2.4% of all compounds tested hit in one or more screens of this group. Unless noted, calls follow the shape of the dose curve; as a rule, active = well fitted curve in the direction sought with a large enough effect; inconclusive = small, poorly fitted or top-dose-only effect, or another doubt; inactive = no such curve, though single readings can be large; an effect the other way counts as inactive or inconclusive.

C=CCNC(=O)N1CCc2[nH]c3ccc(F)cc3c2C1	none
CN1C[C@@H]2C(c3ccccc3)C3(c4ccc(C#N)cc4)CC2(C3)[C@H]1c1ccccc1 (stereo not given in full)	none
CSC(=Nc1ccccc1)N=C(SCc1ccccc1)N(C)C	GLP1R cytotox 5.6µM, GLP-1R inv ag 3.5µM (no result: TRHR ag, TRHR PAM)
COc1ccc(S(=O)(=O)N2CCCCC2)cc1NC(=O)CNc1ccccc1C(C)=O	GLP-1R inv ag inconclusive
O=C(CS(=O)(=O)Cc1ccccc1)Nc1ccc(S(=O)(=O)N2CCCCCC2)cc1	GLP-1R inv ag inconclusive
CN(C)S(=O)(=O)c1ccc(NC(=O)c2ccncc2)cc1	none
CCO[C@H]1OC(C(N)=O)=C[C@@H](C)[C@@H]1CCCO	TRHR PAM 33
O=[N+]([O-])c1ccc(C=NN2CCCCCC2)cc1	GLP-1R inv ag 11µM (no result: TRHR ag, TRHR PAM)
COC(=O)c1ccccc1S(=O)(=O)N1CCC(C(=O)OCC(=O)NCC(F)(F)F)CC1	none
c1ccc(-c2nnnn2-c2ccccc2)cc1	none
NC(=S)N/N=C1\CC(c2ccc3c(c2)OCCCO3)Oc2ccc(F)cc21 (stereo not given)	GLP1R cytotox inconclusive, GLP-1R inv ag 13µM
CC(=O)NC1CCCN(O)C(=O)/C=C(\C)CCOC(=O)C(NC(C)=O)CCCN(O)C(=O)/C=C(\C)CCOC(=O)C(NC(C)=O)CCCN(O)C(=O)/C=C(\C)CCOC1=O (stereo not given)	TRHR PAM 36
COc1ccc(-c2noc(CCC(=O)NCC3CCCO3)n2)cc1OC (stereo not given)	none
COc1cc(C(=O)NCC(=O)N/N=C/c2ccccn2)cc(OC)c1OC	TRHR PAM 35
O=C(CCc1ccccc1)NNC(=O)Cc1ccc(Cl)cc1	none
OC(C#Cc1ccccc1)(c1ccccc1)c1ccccc1	GLP1R cytotox inconclusive, GLP-1R inv ag 4.5µM (no result: TRHR ag, TRHR PAM)
COc1cccc(N2CC(NC(=O)c3ccc(S(=O)(=O)N4CCCCC4)cc3)CC2=O)c1 (stereo not given)	none (no result: GLP1R ag)
O=S1(=O)c2ccc(Br)cc2N2CCC[C@H]2CN1Cc1ccccc1	GLP1R cytotox inconclusive, GLP-1R inv ag 4µM (no result: TRHR ag, TRHR PAM)
Cc1ccc(/C=C/c2nc3ccccc3[nH]2)cc1	GLP-1R inv ag 2.51µM (no result: GLP1R ag)
COC(=O)C1=CN(c2ccc(F)cc2)C=C(C(=O)OC)C1c1cccc([N+](=O)[O-])c1	GLP-1R inv ag 5.62µM
CCCN(CCC)CCCNC(=O)c1cc2cc3ccc(Cl)cc3nc2o1	TRHR PAM 40
CC[C@H](C)[C@H](NC(N)=O)C(=O)OCC(=O)NCc1ccc(Cl)cc1	none
Cc1cc2c(n1-c1ccc(C(=O)NCCc3ccc(Cl)cc3)cc1)CCC(C)C2 (stereo not given)	TRHR PAM 31 (no result: GLP1R ag)
COc1ccc(S(=O)(=O)n2cccc2)c(OC)c1	TRHR PAM 32.3
Cc1sc2nc(SC(C)C)nc(N)c2c1C	none
CCCC(O)(c1ccc(Cl)cc1)C(CN1CCOCC1)c1ccc(Cl)cc1 (stereo not given)	GLP-1R inv ag inconclusive
CN(C)CCCN(C(=O)c1ccc2ccccc2c1)c1nc2cc3c(cc2s1)OCO3	GLP1R cytotox inconclusive, GLP-1R inv ag inconclusive
CCOC(=O)c1sc2ncn(CC(=O)Nc3cccc(C)c3)c(=O)c2c1C	none
Cc1ccc(NC(=O)NCc2cccn2Cc2ccccc2)c(C)c1	none (no result: GLP1R ag)
NNC(=O)C(=O)Nc1ccc(O)cc1	GLP-1R inv ag inconclusive
COc1cccc(C(C)N(C)Cc2nc(COc3ccccc3)no2)c1 (stereo not given)	GLP-1R inv ag 10µM
Cc1ccc(-n2nnnc2SCC(=O)c2cc(C)n(-c3cc(C)on3)c2C)cc1	none
CC(C)(C)NC(=O)C(c1ccc(F)cc1)N(CC1CCCO1)C(=O)CCC(=O)Nc1ccccn1 (stereo not given)	none
O=C(NC(=S)Nc1ccccn1)c1ccc(-c2ccccc2)cc1	GLP1R cytotox inconclusive, GLP-1R inv ag inconclusive
CN1C[C@@H]2C(c3ccc(C(F)(F)F)cc3)C3(c4ccc(C#N)cc4)CC2(C3)[C@H]1c1ccccc1 (stereo not given in full)	GLP-1R inv ag 10µM
Cc1cc(Cl)ccc1OCCCC(=O)N1CCN(S(=O)(=O)c2ccccc2)CC1	GLP-1R inv ag 10µM
CC(CNC(=O)C1CCN(Cc2cc3ccccc3n2Cc2ccccc2)CC1)c1ccccc1 (stereo not given)	GLP-1R inv ag 10µM (no result: GLP1R ag)
Cc1nn(C2CCS(=O)(=O)C2)c(Cl)c1/C=C/C(=O)OCC(=O)N(C)C (stereo not given)	none
O=C(NCC12CC3CC(CC(C3)C1)C2)c1nn2c(c1Cl)NC(c1ccco1)CC2C(F)(F)F (stereo not given)	GLP-1R inv ag 3.98µM
CC/C(=N\NC(=O)c1nnn(-c2nonc2N)c1-c1cccs1)c1ccccc1	GLP-1R inv ag 7.9µM
CCCc1cc(C(=O)Nc2ccc(C(=O)c3ccc(C)cc3)cc2)n(C)n1	GLP-1R inv ag 5.62µM
COc1ccc(NC(=O)C2(C)Cc3c(-c4cccc(NC(C)=O)c4)ccnc3O2)cn1 (stereo not given)	GLP1R cytotox inconclusive, GLP-1R inv ag 1.1µM (no result: TRHR ag, TRHR PAM)
COc1ccc(CCNC(=O)CN(c2cc([N+](=O)[O-])ccc2OC)S(C)(=O)=O)cc1OC	TRHR PAM 32.4
O=C(Oc1cccc(C(=S)N2CCOCC2)c1)c1ccc([N+](=O)[O-])cc1	none
O=C(O)COc1ccccc1/C=N/NC(=O)CN1CCN(Cc2ccc(Cl)cc2)CC1	none
Cc1ccc([N+](=O)[O-])cc1N=C(c1cccc(Br)c1)N1CCOCC1	GLP-1R inv ag 7.94µM
O=S(=O)(Nc1nc2ccccc2s1)c1ccc(Br)s1	GLP-1R inv ag inconclusive
O=C(CSc1ccccc1)N1CCc2c([nH]c3ccccc23)C1c1ccc(Cl)cc1 (stereo not given)	GLP-1R inv ag 5.01µM (no result: GLP1R ag)
CCOC(=O)N1CCN(c2c(Nc3cc(C)[nH]n3)c(=O)c2=O)CC1	TRHR PAM 34.7
O=C(N/N=C/c1cccc2ccccc12)c1ccncc1	none
CCN(CC)c1ccc2cc(-c3nc(-c4cccs4)no3)c(=O)oc2c1	TRHR ag 124 (no result: GLP1R ag)
S=C(c1ccc(-c2ccc(Cl)cc2Cl)o1)N1CCCCC1	GLP-1R inv ag 10µM
CCOc1ccccc1C=NN=Cc1ccccc1O	none (no result: TRHR ag, TRHR PAM)
